{"source": "PubChem BioAssay", "data": [{"test_system": "glycogen synthase kinase-3 (GSK3A per assay name; protocol says GSK3B)", "test": "compounds binding glycogen synthase kinase-3 – biochemical, small-molecule microarray, 635 nm fluorescence, GSK3A, primary screen (AID 1103); note: the record names both GSK3A and GSK3B", "conditions": "fluorescence 635 nm, higher = more signal", "values": [{"smiles": "COC(=O)[C@H]1N=C(c2ccc(OCCCO)cc2)O[C@H]1c1ccccc1CN=[N+]=[N-]", "composite z-score": -1.04}, {"smiles": "C[N+](C)(C)CCCCNC(=O)[C@H]1C[C@H]2C(=O)NCC(=O)N2[C@H]1c1ccc(O)cc1", "composite z-score": 1.35}, {"smiles": "CN(C)CCCCCCNC(=O)[C@@H]1C[C@@H]2C(=O)NCC(=O)N2[C@@H]1c1ccc(O)cc1", "composite z-score": 1.36}, {"smiles": "COc1ccc(C#Cc2ccc3c(c2)[C@]2(C(=O)N3)[C@H](c3ccc(OCCO)cc3)N3[C@H](c4ccccc4)[C@H](c4ccccc4)OC(=O)[C@H]3[C@@H]2C(=O)N2CCN(c3ncccn3)CC2)cc1", "composite z-score": 0.693}, {"smiles": "[N-]=[N+]=NCc1ccccc1[C@H]1OC(c2ccc(OCCCO)cc2)=N[C@@]1(Cc1ccccc1)C(N)=O", "composite z-score": 0.644}, {"smiles": "C#CCOC(=O)N[C@H](C=CCCCC)c1ccccc1", "composite z-score": 0.35}, {"smiles": "COc1cccc(C[C@H]2C[C@@H](CO[Si](C(C)C)(C(C)C)C(C)C)N3C(=O)[C@]4(C(C)=O)O[C@]23[C@H]2C(=O)N(C)C(=O)[C@H]24)c1", "composite z-score": 1.02}, {"smiles": "C=C(COC)/C(=C/C[C@@H](OC(=O)c1ccncc1)c1cccc(OCCO)c1)c1cc(C(=O)OC)ccc1OC", "composite z-score": 1.2}, {"smiles": "C[N+](C)(C)CCCC[C@@H]1NC(=O)[C@@H]2C[C@H](C(=O)NCCCCCNC(=O)CS)[C@H](c3cccc(OCCO)c3)N2C1=O", "composite z-score": 0.23}, {"smiles": "CCCCCCCCCCC(O)C1C=CC2C(=O)NC(=O)C2N1Nc1ccccn1", "note": "(stereo unspecified)", "composite z-score": -0.811}, {"smiles": "CCOC(=O)C[C@H]1[C@H](OC(=O)c2ccc(C(=O)c3ccccc3)cc2)[C@@H](NC(=O)C2CCCCC2)c2cc(OCCCO)ccc2N1C(=O)Cc1ccc(OC)cc1", "composite z-score": 0.328}, {"smiles": "COc1ccc([Si](C)(C)[C@@H]2[C@@H](CCO)O[C@]3(C(=O)N(Cc4ccc(N5C(=O)c6ccccc6Oc6ccccc65)cc4)c4ccccc43)[C@H]2C)cc1", "composite z-score": -1.07}, {"smiles": "O=C1O[C@@H](c2ccccc2)[C@@H](c2ccccc2)N2[C@@H](c3ccc(O)cc3)[C@]3(C(=O)Nc4ccc(C#CC5(O)CCCCCC5)cc43)[C@@H](C(=O)N3CCN(c4ncccn4)CC3)[C@H]12", "composite z-score": 0.709}, {"smiles": "COCCCNC(=O)[C@@]1(C)c2ccccc2C(=O)N(c2ccc(C)cn2)[C@H]1c1ccc(CO)cc1", "composite z-score": -0.799}, {"smiles": "COc1ccc([Si](C)(C)[C@H]2[C@H](CCO)O[C@@]3(C(=O)N(Cc4cccc(N5CCOC5=O)c4)c4ccccc43)[C@@H]2C)cc1", "composite z-score": 0.808}, {"smiles": "O=C(N1CCOCC1)[C@@]1(CCS(=O)(=O)c2ccccc2)COC(c2ccc(OCCCO)cc2)=N1", "composite z-score": 0.443}, {"smiles": "COCCOC(=O)N1C(=O)[C@@]2(c3cc(C#Cc4ccc(OC)cc4)ccc31)[C@H](C(N)=O)[C@H]1C(=O)O[C@H](c3ccccc3)[C@H](c3ccccc3)N1[C@@H]2c1ccc(OCCO)cc1", "composite z-score": 1.33}, {"smiles": "C=C[C@H](C)[C@H](OC(=O)Nc1ccc(SC)cc1)c1ccc(O)c2ccccc12", "composite z-score": -0.266}, {"smiles": "C=C(CCCC)/C(=C/C[C@H](OC(=O)c1ccncc1)c1ccc(CO)o1)c1cc(C(=O)OC)ccc1OC", "composite z-score": 1.26}, {"smiles": "CN1C(=O)C2C=CC(C(O)c3cccc4ccccc34)N(NC(=O)OC(C)(C)C)C2C1=O", "note": "(stereo unspecified)", "composite z-score": 1.03}, {"smiles": "COc1cc2c(cc1OC)CN(C(=O)[C@@H]1[C@H]3C(=O)O[C@H](c4ccccc4)[C@H](c4ccccc4)N3[C@H](c3ccc(OCCO)cc3)[C@@]13C(=O)Nc1ccc(C#CCCO)cc13)CC2", "composite z-score": 1.27}, {"smiles": "NCCCCCCNC(=O)[C@H]1C[C@H]2C(=O)N3CCC[C@H]3C(=O)N2[C@H]1c1ccc(O)cc1", "composite z-score": 0.572}, {"smiles": "C[C@H]1NC(=O)C([C@@H](C)OCc2ccccc2)NC(=O)[C@@]23C(=O)N[C@@H](Cc4ccccc4)C2[C@H](C)[C@@]2(C)O[C@H]2C3/C=C/CC/C=C/CNC1=O", "note": "(stereo partly specified)", "composite z-score": -0.248}, {"smiles": "O=C1O[C@@H](c2ccccc2)[C@@H](c2ccccc2)N2[C@@H](c3ccc(O)cc3)[C@]3(C(=O)Nc4ccc(C#CC5=CCCCC5)cc43)[C@@H](C(=O)Nc3nc4ccccc4s3)[C@H]12", "composite z-score": 1.29}, {"smiles": "CC(C)(C)N1CC=CC23O[C@@H]4C=CCCOC(=O)C4[C@H]2C(=O)N(CCCO)[C@@H]3C1=O", "note": "(stereo partly specified)", "composite z-score": -0.764}, {"smiles": "CN(C)CCCCNC(=O)[C@H]1C[C@H]2C(=O)N[C@@H](CCCC[N+](C)(C)C)C(=O)N2[C@H]1c1cccc(OCCO)c1", "composite z-score": 0.571}, {"smiles": "CCCCC(CC)C(O)C1C=CC2C(=O)NC(=O)C2N1Nc1ccccn1", "note": "(stereo unspecified)", "composite z-score": 0.493}, {"smiles": "C[N+](C)(C)CCCCCCNC(=O)[C@@H]1C[C@@H]2C(=O)NCC(=O)N2[C@@H]1c1cccc(OCCO)c1", "composite z-score": 0.496}, {"smiles": "CCCCC=C[C@@H](NC(=O)CCc1ccccc1)c1ccccc1", "composite z-score": 0.869}, {"smiles": "C[N+](C)(C)CCCCCCNC(=O)[C@H]1C[C@H]2C(=O)N3CCC[C@H]3C(=O)N2[C@H]1c1cccc(OCCO)c1", "composite z-score": 1.23}, {"smiles": "COc1cccc(C)c1NC(=O)O[C@H]1[C@H](OC(=O)Nc2ccccc2)[C@H](OC(=O)Nc2ccccc2)[C@@H](OC)O[C@@H]1CO", "composite z-score": 0.0861}, {"smiles": "CC(C)NC(=O)[C@@]1(Cc2ccccc2I)c2ccccc2C(=O)N(Cc2ccccc2C(F)(F)F)[C@H]1c1ccc(CO)cc1", "composite z-score": 0.182}, {"smiles": "COCCCNC(=O)[C@@]1(Cc2ccccc2CN=[N+]=[N-])N=C(c2ccc(OCCCO)cc2)O[C@H]1c1ccccc1N=[N+]=[N-]", "composite z-score": 1.22}, {"smiles": "C=C(C)[C@@H]1CC=C(C(O)C2C=CC3C(=O)N(C4CCCCC4)C(=O)C3N2Nc2ccc(OC)cc2)CC1", "note": "(stereo partly specified)", "composite z-score": 1.31}, {"smiles": "C=CCC(OC(C)=O)[C@@H]1[C@@H](N(Cc2ccc(-c3ccccc3)cc2)C(=O)Cc2ccc(OC)cc2)c2cc(OCCCO)ccc2N1C(=O)c1ccc(-c2ccccc2)cc1", "note": "(stereo partly specified)", "composite z-score": -0.15}, {"smiles": "CC(C)=CCCC(C)=CC(O)C1C=CC2C(=O)N(c3ccccc3)C(=O)C2N1Nc1ccc([N+](=O)[O-])cc1", "note": "(stereo unspecified)", "composite z-score": 1.34}]}]}
